Measurements taken from PubChem BioAssay AID2551 (National Center for Advancing Translational Sciences (NCATS), 2010).
Screen size: about 310,000 compounds; about 17,000 (5.5%) were called active. Entries that show only a call come without a potency. Not shown: some 11% with an inconclusive outcome. Calls follow the shape of the dose curve; as a rule, active = well fitted inhibition curve with a large enough effect; inconclusive = small, poorly fitted or top-dose-only effect, or effect the other way; inactive = no such curve, though single readings can be large or run the other way. Many of the other results were omitted from the sample, so actives are more common in it than they were.

The molecules below were run against Nuclear receptor ROR-gamma (Mus musculus) (UniProt P51450) (assay: qHTS for inhibitors of ROR gamma transcriptional activity). Details: Drosophila S2 Gal4-RORgamma UAS-luciferase reporter, 20 h; series mostly up to 53.6 µM.
Nuclear receptor ROR-gamma (Mus musculus), sequence (P51450 whole entry, looked up, the tested form may be a part): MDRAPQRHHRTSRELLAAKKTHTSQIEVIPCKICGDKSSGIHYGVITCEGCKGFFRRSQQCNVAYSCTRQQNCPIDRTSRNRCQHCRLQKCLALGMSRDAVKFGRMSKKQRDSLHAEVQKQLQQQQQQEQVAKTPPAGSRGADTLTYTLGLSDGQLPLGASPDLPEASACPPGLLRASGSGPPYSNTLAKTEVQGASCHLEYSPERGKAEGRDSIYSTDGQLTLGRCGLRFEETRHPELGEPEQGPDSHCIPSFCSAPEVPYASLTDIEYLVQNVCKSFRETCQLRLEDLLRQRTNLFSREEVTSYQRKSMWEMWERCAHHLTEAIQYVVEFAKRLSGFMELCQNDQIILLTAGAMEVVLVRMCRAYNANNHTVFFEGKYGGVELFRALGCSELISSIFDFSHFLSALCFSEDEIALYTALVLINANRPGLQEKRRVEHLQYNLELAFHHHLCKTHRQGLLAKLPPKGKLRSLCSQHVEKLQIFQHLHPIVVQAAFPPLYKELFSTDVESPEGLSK
How it was run: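 ROR gamma transcriptional activity was tracked as Gal4-UAS luciferase output in stably transfected Drosophila Schneider cells, with compound added 1 hr before 700 uM copper sulfate induction and a 20 hr ambient-temperature incubation.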
Also: nearly all actives have a fitted effect of over 60% in size.
Potency is read from the fitted curve at half-maximal effect.

Q: Which Potency does the source give for `COc1cc(SC)ccc1C(=O)Nc1nc(C)cs1` here?
A: 1.26 µM (active)

Q: With `CCOc1ccccc1N=C1NC(=O)CS1` as the molecule, how does the Potency read?
A: inactive

Q: Which Potency does the source give for `CN(CCc1ccccn1)C1CCCN(S(=O)(=O)c2ccccc2Cl)C1` (stereo not given) here?
A: inactive

Q: How did the Potency turn out when `CCOC(=O)C1=C(C)Nc2nc3ccccc3n2C1c1cccs1` (stereo not given) was run?
A: 5.62 µM (active)

Q: `COc1ccc(N2CCC(CNC(=S)Nc3c(C)cccc3C)C2)cc1` (stereo not given) was tested. Which Potency did it give?
A: 0.891 µM (active)

Q: Which Potency does the source give for `Cc1ccccc1N(C(=O)CNC(=O)c1cccs1)C(C(=O)NC1CCCC1)c1ccncc1` (stereo not given) here?
A: inactive

Q: For `C[n+]1cc(-c2ccccc2)oc1-c1ccccc1`, which Potency is on record?
A: inactive

Q: With `Cc1ccc(NC(=O)c2c(NC(=O)CCC(=O)O)sc3c2CCCCC3)cc1` as the molecule, how does the Potency read?
A: inactive

Q: How did the Potency turn out when `COc1ccccc1C(=O)N(Cc1ccc(C)o1)C1CCS(=O)(=O)C1` (stereo not given) was run?
A: inactive

Q: Which Potency does the source give for `Cc1ccc(C(=O)CSc2ccccc2C(=O)O)cc1` here?
A: 10 µM (active)

Q: For `COc1ccc(-n2nc(C(=O)NCC(=O)N3CCN(c4ccccc4OC)CC3)c3ccccc3c2=O)c(OC)c1`, which Potency is on record?
A: inactive

Q: Which Potency does the source give for `CN(c1ccccc1)S(=O)(=O)c1cc(C(=O)OCC(=O)N2CCN(C(=O)c3ccco3)CC2)ccc1Cl` here?
A: inactive

Q: Which Potency does the source give for `COCCNC(=O)CSc1nc2sccc2c(=O)n1-c1ccccc1` here?
A: inactive

Q: How did the Potency turn out when `COc1ccc(CCNS(=O)(=O)c2ccc(Cl)s2)cc1OC` was run?
A: inactive

Q: With `COc1ccc(-c2nonc2NC(=O)c2oc3ccc(F)cc3c2C)cc1OC` as the molecule, how does the Potency read?
A: inactive

Q: `COc1ccc(NC(=O)c2cc(-c3cc(OC)c(OC)c(OC)c3)nc3ccccc23)c(OC)c1` was tested. Which Potency did it give?
A: inactive

Q: How did the Potency turn out when `CCc1nc2ccccc2n(CCOCCOCCn2c(=O)c(CC)nc3ccccc32)c1=O` was run?
A: inactive

Q: For `C=CCOc1cccc(CNn2cn[nH]c2=S)c1`, which Potency is on record?
A: 10 µM (active)

Q: How did the Potency turn out when `COc1ccc2c(Cl)c(C(=O)NCc3ccco3)sc2c1` was run?
A: inactive

Q: Which Potency does the source give for `COc1ccc(C2/C(=C(/O)c3ccccc3)C(=O)C(=O)N2C)c(OC)c1` (stereo not given) here?
A: inactive

Q: `CC(C)CC(=O)NC(=S)Nc1ccc(F)cc1F` was tested. Which Potency did it give?
A: inactive

Q: Which Potency does the source give for `COc1cccc(CNC(=O)c2nnn(CC(=O)Nc3cc(C)ccc3C)c2N)c1` here?
A: inactive

Q: With `Nc1ccccc1Sc1ccc(C(F)(F)F)cc1[N+](=O)[O-]` as the molecule, how does the Potency read?
A: inactive

Q: `NC(=O)c1ccc(Nc2ccc3c(c2)CCC3)c([N+](=O)[O-])c1` was tested. Which Potency did it give?
A: inactive

Q: `COc1ccc(-c2cc(C(F)(F)F)nc(SCC(=O)Nc3ccc4c(c3)OCO4)n2)cc1OC` was tested. Which Potency did it give?
A: inactive

Q: `Cc1ccc(-c2ccc(=O)n(Cc3ccc(F)cc3Cl)n2)cc1` was tested. Which Potency did it give?
A: inactive

Q: `CNC(=O)c1[nH]cnc1C(=O)N[C@@H](CC(C)C)C(=O)OCc1ccccc1` was tested. Which Potency did it give?
A: 10 µM (active)

Q: How did the Potency turn out when `O=C(NC(=S)N1CCc2ccccc21)c1ccco1` was run?
A: 1.41 µM (active)

Q: `CCN(CC)CC(=O)c1c[nH]c2ccc(OC)cc12` was tested. Which Potency did it give?
A: inactive

Q: `Cc1cccc(C(=O)Nc2ccccc2N2CCN(c3ccc(F)cc3)CC2)c1` was tested. Which Potency did it give?
A: inactive

Q: For `COC(=O)c1ccc(COc2ccc(C#N)cc2)o1`, which Potency is on record?
A: inactive

Q: Which Potency does the source give for `COc1ccccc1-c1cnn2c(N3CCOCC3)cc(C)nc12` here?
A: inactive

Q: How did the Potency turn out when `CCOC(=O)N1CCN(C(=O)COCc2cc(-c3ccc4c(c3)OCO4)on2)CC1` was run?
A: inactive

Q: How did the Potency turn out when `O=C(CSc1n[nH]c(=O)n1-c1ccccc1)Nc1ccccc1C(F)(F)F` was run?
A: inactive

Q: With `COc1cccc(/C=C2/SC(=S)N(CC(=O)NC3C=CS(=O)(=O)C3)C2=O)c1` (stereo not given) as the molecule, how does the Potency read?
A: inactive

Q: With `CCSCc1nc(N)nc(NCCc2ccccc2)n1` as the molecule, how does the Potency read?
A: inactive

Q: Which Potency does the source give for `O=C(NCc1ccco1)/C(=C\c1cccc([N+](=O)[O-])c1)NC(=O)c1ccco1` here?
A: inactive

Q: Which Potency does the source give for `O=C(N/N=C1\CCSC1)c1cc(Cl)ccc1O` here?
A: 11.2 µM (active)

Q: With `CCOC(=O)[C@@H]1[C@H]2COc3cc(OC)ccc3[C@H]2N2C(=O)N(c3ccc(F)cc3)C(=O)[C@]12C` as the molecule, how does the Potency read?
A: inactive

Q: Which Potency does the source give for `CC(C)c1ccc(NC2CCCN(C(=O)c3ccncc3)C2)cc1` (stereo not given) here?
A: 2.51 µM (active)

Q: How did the Potency turn out when `CCn1c(SCC(=O)NC2=NCCS2)nnc1C(C)NC(=O)c1ccccc1F` (stereo not given) was run?
A: inactive

Q: How did the Potency turn out when `Cc1cc(C)nc(N/N=C/c2ccc([N+](=O)[O-])o2)n1` was run?
A: inactive

Q: `C=CCNC(=S)N1CCc2[nH]c3ccccc3c2C1` was tested. Which Potency did it give?
A: inactive

Q: For `COc1cccc(N(CC(=O)NC2CCCC2)C(=O)Cn2nnc(-c3ccc(C)o3)n2)c1`, which Potency is on record?
A: inactive

Q: With `Fc1ccccc1Cn1cnc(NC(=S)NCCc2ccccc2)n1` as the molecule, how does the Potency read?
A: inactive

Q: How did the Potency turn out when `COc1ccc(C(=O)NC2CC2)cc1OC1CCN(C/C=C/c2ccccc2)CC1` was run?
A: inactive

Q: How did the Potency turn out when `COc1ccc(C)cc1Nc1n[n+](-c2ccccc2)c(-c2cccc(Cl)c2Cl)s1` was run?
A: 6.31 µM (active)

Q: Which Potency does the source give for `CCCCCCC(O)(CCN1CCCCC1)c1ccccc1` (stereo not given) here?
A: inactive

Q: With `Cc1nc2ccccc2cc1O` as the molecule, how does the Potency read?
A: inactive

Q: Which Potency does the source give for `Nc1nnnn1/N=C/c1cccc(Br)c1` here?
A: inactive

Q: For `CNC(=O)c1ccc2nc(NC(C)=O)sc2c1`, which Potency is on record?
A: inactive

Q: With `CCOc1ccccc1/C=N/NC(=O)CNC(=O)COc1ccccc1` as the molecule, how does the Potency read?
A: inactive

Q: Which Potency does the source give for `Cc1ccc(CNC(=O)C2CCCN2S(=O)(=O)c2ccc3c(c2)C(C)(C)C(=O)N3C)cc1` (stereo not given) here?
A: inactive

Q: How did the Potency turn out when `O=C(CCC(=O)Nc1ccccc1)N/N=C/c1ccccc1F` was run?
A: inactive

Q: Which Potency does the source give for `Fc1ccc(NC(=S)N2CCc3[nH]c4ccccc4c3C2)cc1` here?
A: inactive
